RVFV N-RNA FP – inhibitors of Rift Valley Fever Virus nucleocapsid-RNA interaction. P21700. RVFV N-RNA binding, fluorescence polarization; active compounds read low. % bound, % (concentration not given with the values). 20,000 tested, 0.1% active. AID 651828; in the data active = % bound below about 75%
Target sequence (P21700 whole entry, looked up): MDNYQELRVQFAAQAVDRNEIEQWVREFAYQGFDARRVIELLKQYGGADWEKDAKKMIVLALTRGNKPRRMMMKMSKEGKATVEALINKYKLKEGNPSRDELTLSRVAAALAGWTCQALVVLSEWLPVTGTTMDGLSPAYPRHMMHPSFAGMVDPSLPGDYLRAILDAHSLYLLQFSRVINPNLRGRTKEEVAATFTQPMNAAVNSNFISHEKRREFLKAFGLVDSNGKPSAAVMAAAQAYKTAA
Hits are given with their value; - = inactive. The full list was thinned out, with hits kept by preference.

SMILES	RVFV N-RNA FP
O=C(CN(c1ccc(F)cc1)S(=O)(=O)c1ccc2c(c1)OCCO2)N1CCN(Cc2ccc3c(c2)OCO3)CC1	-
C#CCSc1nnc(-c2ccccc2)o1	-
CC1=C(C(N)=O)C(c2ccccc2F)NC(=O)N1 (stereo unspecified)	-
COc1ccc(CNn2c(C)n[nH]c2=S)cc1	-
CS(=O)(=O)c1ccc(-c2cccc(NC(=O)Cc3cccs3)c2)nn1	-
CCCN1CCC2(CC1)C1CN(CCC)CC=C1C(C#N)=C(N)C2(C#N)C#N (stereo unspecified)	54
CCOC(=O)C1C(=O)OC2(CCCCC2)C1C#N (stereo unspecified)	-
Cn1c(=O)c2c(nc3n2CC(C(C)(C)C)=NN3Cc2cccc3ccccc23)n(C)c1=O	-
CN1C(=O)C/C(=N\O)N(C)C1=O	-
COC(=O)C1=C(C)NC(=S)NC1/C=C/c1ccccc1 (stereo unspecified)	-
CCCn1cnc2c(cnn2-c2ccccc2C)c1=O	-
COCC(=O)Nc1ccccc1C(N)=O	-
CC1=C(C(N)=O)C(/C=C/c2ccccc2)n2ncnc2N1 (stereo unspecified)	29
CCC(C)c1ccc(NC(=O)N(C)C)cc1 (stereo unspecified)	-
CCc1ccc(NC(=O)CSc2nc3c(oc4ccccc43)c(=O)n2CC)cc1	-
c1ccc(Cn2nnnc2SCc2ccc(CSc3nnnn3Cc3ccccc3)cc2)cc1	-
Cc1cccc(NC(=O)CSc2nncc(=O)[nH]2)c1	-
COc1ccc(C(=O)NCc2nnc(SC)n2-c2ccc(OC)cc2)cc1	-

Source: PubChem
